Seven molecules from PubChem BioAssay (Tox21) can be followed below.

Molecules are shown by their SMILES. Values without a mark were called inactive. Inconclusive results are not listed. Activity calls are given as the source filed them. Unless noted, calls come from the whole dose curve; as a rule, active = well fitted curve in the direction sought with a large enough effect in the repeat runs; inconclusive = weak or mixed curves; inactive = no such curve, though single readings can be large; an effect the other way counts as inactive or inconclusive.

Test [1] is described as follows: qHTS assay to identify small molecule antagonists of the estrogen related receptor (ERR) signaling pathway from Tox21 library - cell viability counter screen (AID 1224834). Note: nearly all actives have a fitted effect of over 30% in size. Note: potency is the fitted concentration of half-maximal effect. In outline: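 ERR cells, 2,000/well; 6 h settle at 37 C/5% CO2; pin-tool compound transfer in DMSO; 17.5 h at 37 C; CellTiter-Fluor, 30 min; fluorescence intensity.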
Test [2] deals with Luciferin 4-monooxygenase (Photinus pyralis) (UniProt P08659). Description: qHTS assay to identify small molecule inhibitors of firefly luciferase (AID 1224835). Note: nearly all actives have a fitted effect of over 25% in size. Note: potency is the fitted concentration of half-maximal effect. In outline: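 Quantitative HTS format; KM concentrations of both substrates. Purified P. pyralis FLuc activity quantified from luminescence images.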
Chain of Luciferin 4-monooxygenase (Photinus pyralis) (P08659 whole entry, looked up): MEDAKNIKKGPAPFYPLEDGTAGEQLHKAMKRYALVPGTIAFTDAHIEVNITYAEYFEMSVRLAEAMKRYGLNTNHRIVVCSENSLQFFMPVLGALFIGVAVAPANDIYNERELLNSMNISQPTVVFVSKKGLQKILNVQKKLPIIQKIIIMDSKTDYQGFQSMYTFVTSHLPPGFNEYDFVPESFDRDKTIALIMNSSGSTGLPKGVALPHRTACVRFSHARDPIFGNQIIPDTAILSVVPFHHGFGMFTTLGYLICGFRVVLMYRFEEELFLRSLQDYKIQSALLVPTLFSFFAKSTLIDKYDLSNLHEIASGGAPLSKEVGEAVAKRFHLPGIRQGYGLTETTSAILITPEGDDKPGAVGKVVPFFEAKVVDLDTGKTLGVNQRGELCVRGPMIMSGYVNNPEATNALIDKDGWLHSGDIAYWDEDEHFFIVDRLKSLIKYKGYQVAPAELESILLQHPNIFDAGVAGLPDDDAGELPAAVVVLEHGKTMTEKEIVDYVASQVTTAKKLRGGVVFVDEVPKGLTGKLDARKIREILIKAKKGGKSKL
A general note: Quantitative high-throughput screening tests each substance at several concentrations.

The nature of test [3]: qHTS assay to identify small molecule agonists of the constitutive androstane receptor (CAR) signaling pathway - cell viability counter screen (AID 1224836). Note: nearly all actives have a fitted effect of over 45% in size. Note: potency is the fitted concentration of half-maximal effect. The method in brief: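 Fluorescence from CellTiter-Fluor indicates live cells after 23 h exposure. The human hepatoma line expresses hCAR and a CYP2B6-2.2kb reporter. Incubation medium contains 0.75 uM PK11195 (final).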

Test [4] is described as follows: qHTS assay to identify small molecule antagonists of the constitutive androstane receptor (CAR) signaling pathway - cell viability counter screen (AID 1224837). Note: nearly all actives have a fitted effect of over 45% in size. Note: potency is the fitted concentration of half-maximal effect. In outline: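 Viability was measured with CellTiter-Fluor in a HepG2 line carrying stably transfected hCAR and a CYP2B6-2.2kb construct. Cells were exposed for 23 hr at 37 C to 15 compound concentrations with 50 nM CITCO as agonist.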

For test [5], the target named is Nuclear receptor subfamily 1 group I member 3 (Homo sapiens) (UniProt Q14994). Description: qHTS assay to identify small molecule antagonists of the constitutive androstane receptor (CAR) signaling pathway (AID 1224838).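 Note: HepG2 cells stably expressing hCAR with CYP2B6 luciferase reporter stimulated by CITCO; nearly all actives have a fitted effect of over 40% in size.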 Note: potency is the fitted concentration of half-maximal effect. In outline:
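Antagonist mode used CITCO at a final 50 nM to activate CAR in human hepatoma HepG2 cells carrying stable hCAR and a 2.2 kb CYP2B6 promoter-luciferase construct. Compounds were tested at 15 concentrations over 24 h, with luminescence as the end point.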

The target is the same in test [6]. Description: qHTS assay to identify small molecule agonists of the constitutive androstane receptor (CAR) signaling pathway (AID 1224839). For activation: % is set by controls: 0 for no effect and ±100 for the full control effect. Note: nearly all actives have a fitted effect of over 15% in size. Note: potency is the fitted concentration of half-maximal effect. The method in brief: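 Stable hCAR/CYP2B6-2.2kb HepG2 line in DMEM with 10% FBS; compounds (15 concentrations) and 0.75 uM PK11195 final, 24 h at 37 C/5% CO2, then ONE-Glo luminescence after 30 min.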
A short description of test [7]: qHTS assay to identify small molecule antagonists of the estrogen related receptor signaling pathway with the pleiotropic PPARgamma coactivator (PGC) from Tox21 10K library - cell viability counter screen (AID 1224840; active = well fitted cell-killing curve with a large enough effect in the repeat runs, not every such curve was filed as active; note: nearly all actives have a fitted effect of over 40% in size; note: potency is the fitted concentration of half-maximal effect). In outline:
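Multiplexed viability counter screen in the PGC/ERR cell line: cells treated with DMSO-dissolved compounds for 17.5 hours at 37 C, then viability measured as CellTiter-Fluor fluorescence.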

The target in test [8] is Thyrotropin receptor (Homo sapiens) (UniProt P16473). Description: qHTS assay to identify small molecule agonists of the thyroid stimulating hormone receptor (TSHR) signaling pathway (AID 1224843; calls by dose curve; note: % is set by controls: 0 for no effect and ±100 for the full control effect; nearly all actives have a fitted effect of over 45% in size). In outline: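 Compounds are titrated over 15 concentrations, in triplicate, onto TSHR-HEK293 cells seeded at 800/well. Plates sit 30 min at room temperature before cAMP-d2 and anti-cAMP cryptate are added; signal is read after a further hour.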
Chain of Thyrotropin receptor (Homo sapiens) (P16473 whole entry, looked up): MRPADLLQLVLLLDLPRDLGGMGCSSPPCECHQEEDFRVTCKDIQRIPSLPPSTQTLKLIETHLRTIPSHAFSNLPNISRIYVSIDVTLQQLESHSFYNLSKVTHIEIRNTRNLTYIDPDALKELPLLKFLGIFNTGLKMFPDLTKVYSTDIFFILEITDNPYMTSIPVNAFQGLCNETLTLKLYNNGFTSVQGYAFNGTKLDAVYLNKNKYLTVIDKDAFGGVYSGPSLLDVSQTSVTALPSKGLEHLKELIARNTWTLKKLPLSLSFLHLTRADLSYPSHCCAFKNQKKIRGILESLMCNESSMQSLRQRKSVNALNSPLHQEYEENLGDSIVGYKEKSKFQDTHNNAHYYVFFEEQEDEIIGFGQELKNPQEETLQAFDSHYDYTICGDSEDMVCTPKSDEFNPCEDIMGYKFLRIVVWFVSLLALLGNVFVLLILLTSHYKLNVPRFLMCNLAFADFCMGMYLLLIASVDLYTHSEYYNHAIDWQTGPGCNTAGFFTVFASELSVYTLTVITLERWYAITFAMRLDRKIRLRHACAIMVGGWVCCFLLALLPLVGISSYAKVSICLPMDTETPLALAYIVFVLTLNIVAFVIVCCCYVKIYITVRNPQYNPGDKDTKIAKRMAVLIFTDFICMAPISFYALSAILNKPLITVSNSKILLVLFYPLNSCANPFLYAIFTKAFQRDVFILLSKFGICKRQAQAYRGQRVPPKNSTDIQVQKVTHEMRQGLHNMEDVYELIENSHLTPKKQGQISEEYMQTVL

Test [9] in a line: qHTS assay to identify small molecule agonists of the hypoxia (HIF-1) signaling pathway - cell viability counter screen (AID 1224844; calls by dose curve; note: % is set by controls: 0 for no effect and ±100 for the full control effect; nearly all actives have a fitted effect of over 50% in size). The method in brief:
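Cytotoxicity was measured in parallel with the HRE-driven beta-lactamase readout: after 17 hrs of compound exposure at 37C, HRE-bla ME-180 cells received CellTiter-Glo and luminescence was recorded 30 min later.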

Test [10] in a line: qHTS assay to identify small molecule agonists of H2AX (AID 1224845; active = well fitted activation curve with a large enough effect in the signal ratio in the repeat runs, not every such curve was filed as active; the % refers to the signal ratio; note: % is set by controls: 0 for no effect and ±100 for the full control effect). The method in brief: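 Wild-type CHO-K1 cells plated overnight, then exposed 3 hr at 37C to compounds at 15 concentrations (0.76% DMSO). Lysed, then HTRF anti-pH2AX(S139)-cryptate/anti-H2AX-d2 detection after 24 hr at room temperature; emissions 665 and 620 nm.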
A short description of test [11]: qHTS assay to identify small molecule agonists of the hypoxia (HIF-1) signaling pathway (AID 1224846; active = well fitted activation curve with a large enough effect in the signal ratio in the repeat runs, not every such curve was filed as active; the % refers to the signal ratio; note: % is set by controls: 0 for no effect and ±100 for the full control effect). The method in brief: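 Compounds from the Tox21 10K library, dissolved in DMSO, are tested for induction of a hypoxia response element–controlled beta-lactamase reporter in ME-180 cells. Exposure lasts 17 hrs at 37C after a 5 hr settling period, followed by CCF4-AM FRET substrate.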

Test [12] is described as follows: qHTS assay to identify small molecule agonists of H2AX - cell viability counter screen (AID 1224847; calls by dose curve; note: nearly all actives have a fitted effect of over 30% in size; note: potency is the fitted concentration of half-maximal effect). The method in brief:
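Viability of CHO-K1 (wild type) cells after 3 hr compound exposure was measured by CellTiter-Glo luminescence.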

A short description of test [13]: qHTS RealTime-Glo MT Cell Viability Assay in HepG2 cells - 24 hour (AID 1224867). Note: % is set by controls: 0 for no effect and ±100 for the full control effect; nearly all actives have a fitted effect of over 50% in size. In outline: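 Tox21 10K library screened in qHTS format on HepG2 cells carrying RealTime-Glo reagents. Compounds were added after a 5 h preincubation, and the luminescent signal from continuous culture was measured repeatedly during 40 h treatment.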
The nature of test [14]: qHTS RealTime-Glo MT Cell Viability Assay in HEK293 cells - 32 hour (AID 1224868). Note: top concentration of the series differs between compounds; % is set by controls: 0 for no effect and ±100 for the full control effect; nearly all actives have a fitted effect of over 50% in size. The method in brief: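 Luminescence generated by NanoLuc from substrate produced by living HEK293 cells served as the viability signal. Each value reflects the reading at its stated time point during continuous 40 h compound exposure at 37 C.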
Test [15] can be described thus: A CellTox Green Cytotoxicity Assay to monitor cytotoxicity in HEK293 cells - 0 hour (AID 1224869). Note: % is set by controls: 0 for no effect and ±100 for the full control effect; nearly all actives have a fitted effect of over 50% in size. In outline:
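Cells (HEK293, 600/well) and dye reagent are dispensed together. After 5 h at 37 C, 23 nL compound is pinned in. Plates stay at 37 C for 40 h with fluorescence read at 0h, 8h, 16h, 24h, 32h and 40h.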

Test [16] can be described thus: qHTS RealTime-Glo MT Cell Viability Assay in HepG2 cells - 40 hour (AID 1224870). The method in brief: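 HepG2 cells mixed with RealTime-Glo MT reagents (NanoLuc plus cell-permeant prosubstrate) were seeded at 600 cells/well, incubated 5 h at 37 C/5% CO2, then pinned with compounds in DMSO; nonlytic luminescence tracked viability during 40 h treatment.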
Test [17] in a line: qHTS assay to identify small molecule antagonists of the estrogen related receptor signaling pathway with the pleiotropic PPARgamma coactivator (PGC) from Tox21 10K library (AID 1224841; call rule not given here). In outline: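 Steps: plate 2,000 PGC/ERR cells per well; incubate 6 h at 37 C with 5% CO2; transfer compounds from DMSO stocks by pin tool; incubate 18 h at 37 C; add One-Glo; measure luminescence 30 min later.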

A short description of test [18]: qHTS assay to identify small molecule agonists of the estrogen related receptor signaling pathway with the pleiotropic PPARgamma coactivator (PGC) from Tox21 10K library (AID 1224842). Note: % is set by controls: 0 for no effect and ±100 for the full control effect; nearly all actives have a fitted effect of over 15% in size. The method in brief:
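PGC/ERR reporter cells (NTP line) were seeded 2,000 per well, rested 6 h at 37 C/5% CO2, then pin-dosed with compounds in DMSO for 18 h at 37 C; luciferase read by One-Glo luminescence after 30 min at room temperature.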

Test [19] in a line: qHTS assay to identify small molecule antagonists of the estrogen related receptor (ERR) signaling pathway from Tox21 library (AID 1224848). The method in brief: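 First, 2,000 ERR cells per well were plated and held 6 h at 37 C/5% CO2. Next, compounds in DMSO were pinned in and left 18 h at 37 C. Finally, ONE-Glo was added and luminescence read after 30 min at room temperature.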

The nature of test [20]: qHTS assay to identify small molecule agonists of the estrogen related receptor (ERR) signaling pathway from Tox21 library (AID 1224849; calls by dose curve; note: % is set by controls: 0 for no effect and ±100 for the full control effect; nearly all actives have a fitted effect of over 15% in size). The settings on record: ERR reporter cell line, ONE-Glo luciferase, 18 h; at 92.4 µM (top of the series) unless noted. In outline:
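Cells carrying the ERR reporter were plated and allowed to settle for 6 h, exposed to library compounds for 18 h at 37 C, then lysed with ONE-Glo and luminescence measured.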

Chain of Nuclear receptor subfamily 1 group I member 3 (Homo sapiens) (Q14994 whole entry, looked up): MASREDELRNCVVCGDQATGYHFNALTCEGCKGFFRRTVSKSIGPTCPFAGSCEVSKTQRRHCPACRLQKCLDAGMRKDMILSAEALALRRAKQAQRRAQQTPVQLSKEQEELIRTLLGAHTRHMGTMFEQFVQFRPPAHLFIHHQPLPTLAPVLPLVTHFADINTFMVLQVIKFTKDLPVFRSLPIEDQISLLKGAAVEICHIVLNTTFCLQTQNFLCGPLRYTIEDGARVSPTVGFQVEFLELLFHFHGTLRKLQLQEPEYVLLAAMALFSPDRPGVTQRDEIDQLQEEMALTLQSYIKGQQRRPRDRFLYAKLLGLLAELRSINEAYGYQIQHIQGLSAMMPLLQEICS

Take `Cc1cc(C)c(N)cc1C`: the Potency result in test [1], in [2], in test [3], in test [4], in test [5] and in [6] was “inactive” each time. The Potency entry in [7], in [8], in test [9], in [10], in test [12] and in test [13] was “inactive” in each case. The Potency result in [14], in test [15] and in [16] was “inactive” in each case. Moreover, the result in test [11] was inactive.
In the case of `Cc1cc(C)cc(N)c1`, the Potency entry in [1], in [2], in [3], in [4], in test [5] and in test [6] was “inactive” throughout. Moreover, the Potency entry in [7], in [8], in [9], in test [10], in test [13] and in test [14] was “inactive” each time. Besides, in [15], the Potency entry was “inactive”. Also, the molecule was classed as inactive in [11].
Turning to `CC1=C(Br)C(=O)C(Br)=C/C1=C(/c1ccccc1S(=O)(=O)O)c1cc(Br)c(O)c(Br)c1C`, the Potency was 18.6 µM (active) in [1]; 19.2 µM (active) in [2]; 18.6 µM (active) in test [3]; 33 µM (active) in [4]; 18.6 µM (active) in test [5]; 18.6 µM (active) in test [7]. For the same molecule, the figures for the Potency in test [17], in test [12] and in test [19] were 16.5 µM (active), 21.7 µM (active) and 18.6 µM (active), respectively. Moreover, the Potency entry in [6], in test [18], in [13], in test [14] and in test [15] was “inactive” throughout. The molecule was classed as inactive in [11]. The activity change, positive = activation in test [20] was -55.4% [at 42.5 µM].
Regarding `C=C(C)C(=O)OCCCCCCCCCCCCC`, the Potency result in test [1], in test [2], in [3], in test [4], in test [5] and in [6] was “inactive” throughout. Besides, the Potency result in test [7], in test [8], in [9], in test [10], in [12] and in [13] was “inactive” each time. The Potency result in test [14], in test [15] and in test [16] was “inactive” in each case. Also, the molecule was called inactive in test [11].
On to `CCOC(=O)OC(C)OC(=O)[C@@H]1N2C(=O)[C@@H](NC(=O)[C@H](N)c3ccccc3)[C@H]2SC1(C)C` (stereo partly specified), for which the Potency entry in test [1], in test [2], in test [3], in [4], in test [5] and in test [6] was “inactive” in each case. Also, the Potency entry in test [7], in test [8], in [9], in test [10], in [12] and in test [13] was “inactive” throughout. In addition, the Potency result in test [14] and in [15] was “inactive” each time.
For the molecule `O=C(O)C[C@H](NC(=O)OCc1ccccc1)C(=O)O`, the Potency result in test [1], in test [2], in test [3], in test [4], in [5] and in test [6] was “inactive” throughout. Also, the Potency entry in test [7], in test [8], in test [9], in test [10], in [12] and in [13] was “inactive” each time. Also, the Potency entry in test [14] and in [15] was “inactive” each time. For the same molecule, in [11], the outcome was inactive.
Consider `c1ccc2c(c1)CCc1ccccc1N2`, for which the Potency result in test [1], in test [3], in [4], in test [5], in test [7] and in [8] was “inactive” throughout. Besides, the Potency entry in test [9], in [13], in test [14], in test [15] and in [16] was “inactive” each time. For the same molecule, the Potency in test [2] is 63.6 µM (active); in test [6], 54.8 µM (active); in [12], 101 µM (active). Besides, the result in [11] was inactive.
